This note sets out measurements from PubChem BioAssay.

The nature of assay [1]: small molecules captured by biotinylated probe aFSTL3 – biochemical, small-molecule microarray, fluorescence 635/667, stem cell growth factor project, primary screen (AID 1064).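 Note: measures binding of the biotinylated anti-FSTL3 antibody to printed compounds.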 The following applies: higher = more signal.
Assay [2] can be described thus: binders from COS7 lysate, DM2A8 probe, primary screen, torsin A project, cell lysate, small-molecule microarray, fluorescence 635/667 (AID 1065). The settings on record: higher = more signal, COS7 lysate expressing mutant human TOR1A.
Assay [3] in a line: small molecules captured by biotinylated probe aFGF2 – biochemical, small-molecule microarray, fluorescence 635/667, stem cell growth factor project, primary screen (AID 1067).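 Note: measures binding of biotinylated aFGF2 protein to printed compounds on slides; z-score merges feature fluorescence and signal-to-noise across triplicate slides.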 The settings on record: higher = more signal.
Assay [4] in a line: small molecules captured by biotinylated probe aFGF10 – biochemical, small-molecule microarray, fluorescence 635/667, stem cell growth factor project, primary screen (AID 1071).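 Note: score merges 667 nm spot intensity and signal to noise from triplicate slides.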 The settings on record: higher = more signal.
Assay [5] has as its target Neurogenic locus notch homolog protein 2 (Homo sapiens) (UniProt Q04721). The assay is described as follows: small molecules binding Notch2 protein – biochemical, small-molecule microarray, 635 nm fluorescence, stem cell growth factors, primary screen (AID 1073). The settings on record: higher = more signal.
The target of assay [6] is Pro-neuregulin-1, membrane-bound isoform (Homo sapiens) (UniProt Q02297). The assay is described as follows: small molecules binding neuregulin-1 protein – biochemical, small-molecule microarray, fluorescence 635/667, psychiatric disease protein project, primary screen (AID 1075).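 Note: score combines 667 nm spot fluorescence with signal to noise.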 The settings on record: NRG1 binding, 635 nm fluorescence, higher = more signal.
Assay [7] concerns Neuregulin-1 EGF-like domain. In words: small molecules binding NRG1 EGF domain – biochemical, small-molecule microarray, 635 nm fluorescence, primary screen (AID 1081).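 Note: binding of the protein to compounds printed on small-molecule microarray slides.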 The following applies: higher = more signal.
Assay [8] can be described thus: FRG1 expression reporter modulators in myotubes – cell-based, C2C12 myotubes, firefly/Renilla luciferase, luminescence, FRG1 inhibition for FSHD, primary screen (AID 1084). The following applies: FRG1 promoter luciferase, higher = more signal, called active from +8 up or from −8 down.
A short description of assay [9]: small molecules captured by biotinylated probe aFST – biochemical, small-molecule microarray, fluorescence 635/667, stem cell growth factor project, primary screen (AID 1086).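 Note: score merges 667 nm fluorescence with signal-to-noise of each printed compound spot.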 The following applies: higher = more signal.
The nature of assay [10]: binders of probe aHhip on microarray, primary screen, stem cell growth factor project, biochemical, small-molecule microarray, fluorescence 635/667 (AID 1087).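 Note: score merges spot fluorescence at 667nm with spot signal to noise ratio.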 The settings on record: higher = more signal.
Assay [11] has as its system PRMT1 (protein arginine N-methyltransferase 1). The assay is described as follows: small molecules binding arginine methyltransferase PRMT1 – biochemical, small-molecule microarray, 635 nm fluorescence, primary screen (AID 1088).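 Note: binding of Prmt1 protein to compounds spotted on small-molecule microarray slides.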 The following applies: higher = more signal.
The nature of assay [12]: growth effects on S. cerevisiae YJM789 – YJM789 clinical isolate, OD600, 24 h, basal, primary screen (AID 1089).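 Note: growth of clinical yeast isolate S. cerevisiae YJM 789 seeded 1000 cells per well; test concentration not given here.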 The following applies: higher = more signal, called active from +8 up or from −8 down.
Assay [13] can be described thus: S. pombe growth modifiers, basal conditions – strain 972, OD600, 24 h, no modulator, primary screen (AID 1090).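 Note: basal condition with compound alone and no growth modifier present; test concentration not given here.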 The following applies: S. pombe 972 growth, higher = more signal, called active from +8 up or from −8 down.
Assay [14] can be described thus: budding yeast growth modifiers under rapamycin – strain BY4716, OD600, 96 h, primary screen (AID 1091). Note: test concentration not given here. The following applies: S. cerevisiae BY4716 + rapamycin, higher = more signal, called active from +8 up or from −8 down.
The target of assay [15] is Torsin-1A-interacting protein 2 (Homo sapiens) (UniProt Q8NFQ8). The assay is described as follows: small molecules binding lysate-expressed LULL1 – cell lysate, human LULL1 lysate, 635/667 nm fluorescence, primary screen (AID 1092).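 Note: probe is lysate of COS7 cells overexpressing human LULL1; score merges per-feature 667 nm fluorescence with signal-to-noise.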 The settings on record: small-molecule microarray, hLULL1 lysate binding, 635 nm fluorescence; higher = more signal.
The nature of assay [16]: optical density change of DRC41 E. coli – strain DRC41, OD650, 24 h, E. coli filamentation project, primary screen (AID 1093).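 Note: MC1000 strain lacking acrAB efflux and sulA so SOS filamentation is blocked; test concentration not given here.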 The following applies: E. coli DRC41 growth, higher = more signal, called active from +8 up or from −8 down.
Assay [17] can be described thus: probe aLefty2 binding to arrayed compounds – biochemical, biotinylated probe, 635/667 nm fluorescence, primary screen (AID 1094).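 Note: score merges spot fluorescence near 667 nm with spot signal-to-noise ratio.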 The settings on record: small-molecule microarray, higher = more signal.
The test system of assay [18] is Noggin (protein binding on small-molecule microarray). The assay is described as follows: small molecules binding Noggin protein – biochemical, 635/667 nm fluorescence, primary screen (AID 1095).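 Note: score merges 667 nm feature fluorescence with signal to noise over triplicate slides.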 The following applies: 635 nm fluorescence, higher = more signal.
Assay [19] deals with Neurogenic locus notch homolog protein 3 (Homo sapiens) (UniProt Q9UM47). The assay is described as follows: small molecules binding NOTCH3 protein – biochemical, 635/667 nm fluorescence, primary screen (AID 1096). The settings on record: small-molecule microarray, 635 nm fluorescence, higher = more signal.
Assay [20] is described as follows: probe aEGFR binding to arrayed compounds – biochemical, biotinylated probe, 635/667 nm fluorescence, primary screen (AID 1097).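 Note: probe is a biotinylated anti-EGFR antibody binding compounds printed on slides; score combines fluorescence near 667 nm and signal to noise of each spot.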 The following applies: small-molecule microarray, higher = more signal.

Structures are written as SMILES. Calls of active or inactive are those of the source.

Pro-neuregulin-1, membrane-bound isoform (Homo sapiens), sequence (Q02297 whole entry, looked up, the tested form may be a part, canonical isoform): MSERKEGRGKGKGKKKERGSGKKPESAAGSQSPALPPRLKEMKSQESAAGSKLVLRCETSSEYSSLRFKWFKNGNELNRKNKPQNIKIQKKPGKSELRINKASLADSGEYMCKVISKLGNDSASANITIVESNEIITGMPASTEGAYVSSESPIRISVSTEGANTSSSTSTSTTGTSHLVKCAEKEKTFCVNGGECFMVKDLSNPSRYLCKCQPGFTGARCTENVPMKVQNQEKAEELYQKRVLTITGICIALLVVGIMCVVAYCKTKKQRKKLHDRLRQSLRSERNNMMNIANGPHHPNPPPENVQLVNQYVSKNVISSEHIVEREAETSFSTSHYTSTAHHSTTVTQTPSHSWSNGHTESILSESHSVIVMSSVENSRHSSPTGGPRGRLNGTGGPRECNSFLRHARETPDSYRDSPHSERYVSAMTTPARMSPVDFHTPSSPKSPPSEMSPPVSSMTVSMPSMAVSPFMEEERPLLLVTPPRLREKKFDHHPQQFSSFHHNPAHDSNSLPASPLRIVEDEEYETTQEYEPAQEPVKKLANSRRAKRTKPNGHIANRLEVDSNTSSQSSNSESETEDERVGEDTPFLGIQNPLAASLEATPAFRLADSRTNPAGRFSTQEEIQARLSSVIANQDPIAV
Neurogenic locus notch homolog protein 2 (Homo sapiens), sequence (Q04721 whole entry, looked up, canonical isoform): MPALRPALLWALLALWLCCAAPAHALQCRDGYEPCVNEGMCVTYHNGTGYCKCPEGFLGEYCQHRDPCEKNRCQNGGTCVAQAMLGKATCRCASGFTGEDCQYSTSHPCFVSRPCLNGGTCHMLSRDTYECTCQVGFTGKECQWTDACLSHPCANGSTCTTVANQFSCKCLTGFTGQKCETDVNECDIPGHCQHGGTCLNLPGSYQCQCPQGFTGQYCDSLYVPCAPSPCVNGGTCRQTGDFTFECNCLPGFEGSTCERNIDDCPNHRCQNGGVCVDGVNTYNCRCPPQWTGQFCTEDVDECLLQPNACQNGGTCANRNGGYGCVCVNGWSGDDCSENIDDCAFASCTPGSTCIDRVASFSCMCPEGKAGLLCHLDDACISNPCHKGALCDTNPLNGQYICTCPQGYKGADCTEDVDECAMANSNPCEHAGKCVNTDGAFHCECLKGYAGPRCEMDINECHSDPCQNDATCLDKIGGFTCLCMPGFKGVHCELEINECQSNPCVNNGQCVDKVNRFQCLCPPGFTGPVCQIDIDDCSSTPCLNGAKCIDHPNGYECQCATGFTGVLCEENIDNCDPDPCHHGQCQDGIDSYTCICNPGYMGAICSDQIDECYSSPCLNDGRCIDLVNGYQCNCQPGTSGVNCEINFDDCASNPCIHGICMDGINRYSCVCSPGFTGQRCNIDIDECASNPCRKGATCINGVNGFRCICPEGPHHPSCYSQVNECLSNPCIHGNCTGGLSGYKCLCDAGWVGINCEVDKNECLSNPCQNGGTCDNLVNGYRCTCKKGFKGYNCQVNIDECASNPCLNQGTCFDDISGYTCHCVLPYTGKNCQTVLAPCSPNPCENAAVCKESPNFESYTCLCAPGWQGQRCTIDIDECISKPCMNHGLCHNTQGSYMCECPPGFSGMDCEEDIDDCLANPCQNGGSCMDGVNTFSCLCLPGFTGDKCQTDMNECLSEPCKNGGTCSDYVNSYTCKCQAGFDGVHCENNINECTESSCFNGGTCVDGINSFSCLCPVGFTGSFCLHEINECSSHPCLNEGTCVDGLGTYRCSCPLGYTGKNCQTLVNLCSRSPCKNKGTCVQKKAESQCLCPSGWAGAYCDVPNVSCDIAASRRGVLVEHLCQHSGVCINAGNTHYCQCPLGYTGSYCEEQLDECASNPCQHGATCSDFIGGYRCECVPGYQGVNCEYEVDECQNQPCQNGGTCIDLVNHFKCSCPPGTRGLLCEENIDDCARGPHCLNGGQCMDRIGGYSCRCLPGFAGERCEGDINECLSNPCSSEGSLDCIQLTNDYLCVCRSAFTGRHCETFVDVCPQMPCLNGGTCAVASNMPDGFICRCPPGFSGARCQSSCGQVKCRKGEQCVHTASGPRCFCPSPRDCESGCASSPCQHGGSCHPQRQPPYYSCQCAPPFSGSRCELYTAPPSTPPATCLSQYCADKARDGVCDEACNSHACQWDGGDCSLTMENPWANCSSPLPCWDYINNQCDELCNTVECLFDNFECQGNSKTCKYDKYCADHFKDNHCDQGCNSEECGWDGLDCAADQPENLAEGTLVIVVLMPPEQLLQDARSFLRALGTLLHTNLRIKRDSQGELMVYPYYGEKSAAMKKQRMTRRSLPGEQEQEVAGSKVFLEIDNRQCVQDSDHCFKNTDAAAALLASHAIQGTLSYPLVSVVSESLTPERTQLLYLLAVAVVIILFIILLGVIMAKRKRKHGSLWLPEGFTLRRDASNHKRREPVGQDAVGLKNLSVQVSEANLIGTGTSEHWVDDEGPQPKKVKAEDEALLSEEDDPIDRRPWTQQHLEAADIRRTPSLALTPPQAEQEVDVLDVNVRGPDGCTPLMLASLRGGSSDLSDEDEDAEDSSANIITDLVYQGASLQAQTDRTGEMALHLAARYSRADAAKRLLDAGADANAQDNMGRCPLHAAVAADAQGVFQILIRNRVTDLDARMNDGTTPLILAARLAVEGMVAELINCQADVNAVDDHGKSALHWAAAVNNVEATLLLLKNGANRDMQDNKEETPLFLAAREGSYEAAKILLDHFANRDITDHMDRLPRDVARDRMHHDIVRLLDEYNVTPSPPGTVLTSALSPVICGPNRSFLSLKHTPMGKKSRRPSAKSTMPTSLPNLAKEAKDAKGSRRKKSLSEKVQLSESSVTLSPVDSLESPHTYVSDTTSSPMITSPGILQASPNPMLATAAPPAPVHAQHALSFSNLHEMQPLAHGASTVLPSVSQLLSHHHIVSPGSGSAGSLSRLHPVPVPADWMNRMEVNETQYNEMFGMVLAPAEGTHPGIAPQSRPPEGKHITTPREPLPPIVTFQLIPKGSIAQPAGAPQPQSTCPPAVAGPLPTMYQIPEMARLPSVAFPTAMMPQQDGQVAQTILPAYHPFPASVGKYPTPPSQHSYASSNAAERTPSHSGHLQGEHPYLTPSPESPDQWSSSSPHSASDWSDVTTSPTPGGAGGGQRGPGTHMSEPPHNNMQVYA
Torsin-1A-interacting protein 2 (Homo sapiens), sequence (Q8NFQ8 whole entry, looked up): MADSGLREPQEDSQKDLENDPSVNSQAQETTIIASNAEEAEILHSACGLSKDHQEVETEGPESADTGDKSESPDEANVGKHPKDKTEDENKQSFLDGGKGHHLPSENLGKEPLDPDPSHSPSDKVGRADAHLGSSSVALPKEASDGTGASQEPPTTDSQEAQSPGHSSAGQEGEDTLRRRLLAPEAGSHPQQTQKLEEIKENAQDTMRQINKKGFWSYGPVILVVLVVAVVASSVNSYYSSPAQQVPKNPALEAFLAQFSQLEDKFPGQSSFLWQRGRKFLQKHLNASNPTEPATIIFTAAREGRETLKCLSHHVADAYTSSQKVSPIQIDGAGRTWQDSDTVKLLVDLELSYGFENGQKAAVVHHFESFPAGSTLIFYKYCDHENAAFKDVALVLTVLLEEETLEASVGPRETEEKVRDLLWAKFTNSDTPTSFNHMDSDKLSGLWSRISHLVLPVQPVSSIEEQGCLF

`CCN(CC)c1ccc(N2CC=CC34O[C@@H]5C=CCCOC(=O)C5[C@H]3C(=O)N(CCCO)[C@@H]4C2=O)cc1` (stereo not given in full): the composite z-score in [1] is -0.0768; in assay [2] it was -0.288; in [3], -0.158; in assay [4] it was -0.332; in [5], -0.816; in [6], -0.613. For the same compound, the composite z-score is -0.0612 in [7]; -0.177 in [9]; -0.134 in assay [10]; -0.664 in assay [11]; -1.02 in [15]; -0.122 in assay [17]. In addition, the composite z-score was 0.232 in assay [18], -0.155 in [19] and -0.162 in [20]. In addition, the z-score in assay [8] was -0.306 (inactive); in assay [12], -0.452 (inactive); in assay [13] it was -0.983 (inactive); in assay [14], -0.282 (inactive); in assay [16], 1.87 (inactive).
In the case of `O=C(N1CCCCC1)[C@]1(CCS(=O)(=O)c2ccccc2)N=C(c2ccc(OCCCO)cc2)O[C@@H]1c1ccccc1`, the composite z-score was determined as 1.04 in assay [1]; 0.815 in assay [2]; 0.215 in assay [3]; 0.803 in assay [4]; 0.773 in [5]; 1.49 in [6]. For the same compound, the composite z-score in [7] turned out to be 1.11; in assay [9], 0.636; in [10], 0.0623; in [11], 1.56; in assay [15] it was 2.4; in assay [17], 0.568. In addition, the figures for the composite z-score in assay [18], in assay [19] and in assay [20] were 0.115, 1.11 and 0.244, respectively. The z-score in [8] is -1.79 (inactive); in assay [12], -0.503 (inactive); in assay [13] it was -0.282 (inactive); in assay [14], 5.25 (inactive); in [16], -0.643 (inactive).
Take `CN1C(=O)C2C=CC(C(O)C(C)(C)C)N(Nc3ccccc3)C2C1=O` (stereo not given): the composite z-score in assay [1] is 0.207; in [2] it was -0.565; in [3], -0.14; in assay [4], -0.181; in assay [5], 0.0262; in assay [6], 1.4. Moreover, the composite z-score in [7] is 0.291; in assay [9], 0.0082; in [10], -0.173; in [11], -0.316; in assay [15], 3.16; in [17], -0.266. The composite z-score in assay [18] was -0.611; in assay [19], -0.784; in [20] it was -0.19. In addition, the z-score was -0.269 (inactive) in assay [8]; 0.392 (inactive) in assay [12]; 1 (inactive) in [13]; 0.949 (inactive) in assay [14]; -0.971 (inactive) in assay [16].
`[N-]=[N+]=NCc1ccccc1C[C@]1(C(=O)N2CCOCC2)N=C(c2ccc(OCCCO)cc2)O[C@H]1c1ccccc1`: the composite z-score in assay [1] was 0.303; in [2] it was 0.18; in [3], -0.0455; in assay [4], 0.686; in assay [5] it was 0.412; in assay [6] it was 0.766. Besides, the composite z-score in assay [7] was 0.542; in assay [9], 0.912; in assay [10] it was -0.0994; in assay [11] it was 1.46; in assay [15], 2.33; in assay [17], -0.162. Also, the results for the composite z-score in [18], in assay [19] and in assay [20] were 1.15, 0.673 and -0.0509, respectively. For the same compound, the z-score in assay [8] was -3.67 (inactive); in [12], -0.432 (inactive); in [13] it was -9.19 (active); in assay [14], 31.6 (active); in assay [16], 1.33 (inactive).
For the compound `C=C(/C(=C/C[C@@H](OC(C)=O)c1ccc(CO)o1)c1cnc2ccccc2c1)C(C)C`, the composite z-score in assay [1] was -0.524; in [2], 1.53; in assay [3], -0.0766; in assay [4] it was 1.13; in assay [5], 1.53; in [6], 0.766. Moreover, the composite z-score in [7] was 1.32; in assay [9] it was 0.284; in assay [10] it was -0.0618; in [11], 1.55; in [15] it was 1.86; in assay [17], -0.11. Besides, the composite z-score in [18] is 1.08; in assay [19], 1.07; in assay [20], 0.0367. For the same compound, the z-score was 0.439 (inactive) in assay [8]; 1.2 (inactive) in [12]; -0.767 (inactive) in assay [13]; 0.375 (inactive) in [14]; 1.27 (inactive) in [16].
